An excerpt weighted towards active compounds, which were near 2.9% of everything screened.
SNCA expr inhib: SNCA gene expression inhibition | HEK-293 SNCA-luciferase knock-in, luminescence, 24 h | Potency, µM (top dose mostly 57.2 µM), hits mostly inhibitors | 140,000 tested, 0.17% active | AID 1671194; also: nearly all actives have a fitted effect of over 45% in size
KDM5B inh: inhibitors of human KDM5B histone demethylase; Q9UGL1; KDM5B demethylase, FDH-coupled NADH fluorescence (FDH is formaldehyde dehydrogenase); Potency, µM (series often up to 57.7 µM), most hits filed as inhibitors; 220,000 tested, 2.6% active; also: nearly all actives have a fitted effect of over 70% in size
Target sequence (Q9UGL1 whole entry, looked up): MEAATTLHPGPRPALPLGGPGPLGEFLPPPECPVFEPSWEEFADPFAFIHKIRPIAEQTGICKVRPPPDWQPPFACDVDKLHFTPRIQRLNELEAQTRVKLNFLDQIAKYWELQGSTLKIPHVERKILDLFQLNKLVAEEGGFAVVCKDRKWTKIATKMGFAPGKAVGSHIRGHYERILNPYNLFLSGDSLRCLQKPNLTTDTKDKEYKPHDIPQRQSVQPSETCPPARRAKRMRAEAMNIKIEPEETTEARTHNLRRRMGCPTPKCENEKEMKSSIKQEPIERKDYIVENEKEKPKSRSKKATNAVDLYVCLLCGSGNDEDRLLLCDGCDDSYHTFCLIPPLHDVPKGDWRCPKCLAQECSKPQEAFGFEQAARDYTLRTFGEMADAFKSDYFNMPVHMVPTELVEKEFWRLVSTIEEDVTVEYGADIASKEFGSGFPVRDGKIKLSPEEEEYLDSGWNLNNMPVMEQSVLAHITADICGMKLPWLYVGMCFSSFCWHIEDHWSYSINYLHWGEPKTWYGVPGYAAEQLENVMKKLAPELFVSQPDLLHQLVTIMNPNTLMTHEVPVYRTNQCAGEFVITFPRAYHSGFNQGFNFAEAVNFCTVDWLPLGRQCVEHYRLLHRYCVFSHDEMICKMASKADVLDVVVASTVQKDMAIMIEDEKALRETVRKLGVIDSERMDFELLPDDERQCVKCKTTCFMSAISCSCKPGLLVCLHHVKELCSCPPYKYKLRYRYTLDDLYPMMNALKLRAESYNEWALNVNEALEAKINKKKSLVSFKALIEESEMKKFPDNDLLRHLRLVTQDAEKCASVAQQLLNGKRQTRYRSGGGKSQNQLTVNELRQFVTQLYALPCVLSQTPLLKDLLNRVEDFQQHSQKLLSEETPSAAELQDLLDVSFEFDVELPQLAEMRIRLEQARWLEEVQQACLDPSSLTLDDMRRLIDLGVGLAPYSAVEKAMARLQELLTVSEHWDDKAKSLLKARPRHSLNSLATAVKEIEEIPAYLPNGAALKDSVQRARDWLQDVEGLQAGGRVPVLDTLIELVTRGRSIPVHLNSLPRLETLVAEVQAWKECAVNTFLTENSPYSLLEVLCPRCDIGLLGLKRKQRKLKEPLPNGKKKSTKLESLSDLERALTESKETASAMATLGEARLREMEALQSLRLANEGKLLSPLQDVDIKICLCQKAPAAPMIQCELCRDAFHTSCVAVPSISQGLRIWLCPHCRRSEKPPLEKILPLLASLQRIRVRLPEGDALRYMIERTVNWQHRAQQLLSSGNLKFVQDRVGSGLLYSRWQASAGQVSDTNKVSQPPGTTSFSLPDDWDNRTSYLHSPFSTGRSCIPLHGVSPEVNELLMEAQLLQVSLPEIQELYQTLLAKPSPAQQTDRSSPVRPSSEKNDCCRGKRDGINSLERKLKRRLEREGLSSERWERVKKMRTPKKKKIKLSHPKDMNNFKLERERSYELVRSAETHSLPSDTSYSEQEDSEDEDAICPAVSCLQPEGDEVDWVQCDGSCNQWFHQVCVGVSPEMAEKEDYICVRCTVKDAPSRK
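Compound dilutions met 200 nM (final) KDM5BΔAP for 10 min at room temperature before substrate addition. The substrate mix held 12.5 µM H3K4me3 with cofactors 25 µM α-ketoglutarate and 50 µM Fe²⁺. NADH signal gain over 30 min defined activity.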
HEK293 viab: counter-screen for SNCA expression inhibitors: cell viability; AID 1671193; 150,000 tested, 0.12% active; HEK-293-SNCA-luc viability, GF-AFC fluorescence, 24 h; Potency, µM (top dose mostly 57.1 µM), most hits filed as cytotoxic; also: nearly all actives have a fitted effect of over 30% in size
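HEK-293-SNCA-luc cells (1500/well) plated 24 h, then exposed 24 h to a dilution series; GF-AFC added 30 min at 37C, fluorescence 405/540 nm; normalised to medium-only and DMSO wells, Hill fit.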
IP6K1 inh: IP6K1 kinase inhibition; IP6K1 kinase, ADP-Glo luminescence, 2 h; active compounds read low; activity change, % (series mostly up to about 58 µM); 140,000 tested, 0.81% active; AID 1645851; in the data active = activity change below about -25%
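ADP-Glo luminescence measures ADP made by human IP6K1 during a 2 h RT reaction with ATP/IP6 (mix at 1.3 mM/130 uM); top library doses 57.5 and 19.1 uM final.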
Of the large screens only hits and unclear results are named; the others gave an inactive call. Unless noted, calls follow the shape of the dose curve; as a rule, active = well fitted curve in the direction sought with a large enough effect; inconclusive = small, poorly fitted or top-dose-only effect, or another doubt; inactive = no such curve, though single readings can be large; an effect the other way counts as inactive or inconclusive.

COc1ccccc1CCC(=O)N[C@@H]1CN(c2ncccn2)C[C@H]1CO	KDM5B inh 17.8µM
Cc1nc(-c2c[nH]c3ccccc23)c(C)s1	none (no result: SNCA expr inhib, HEK293 viab, IP6K1 inh)
O=C(N[C@@H]1CN(c2ncccn2)C[C@H]1CO)c1ccoc1	KDM5B inh 12.6µM
COc1ccc(CNC(=O)c2cc3c(N4CCCC4)nc(C)cn3n2)cc1	none
COc1ccc(NC(=O)Cn2ccn3nc4c(c3c2=O)CCCCC4)cc1Cl	KDM5B inh 28µM
O=C(NCc1ccc(Cl)nc1)c1ccc2cncn2c1	KDM5B inh 35µM
Cc1nc(-c2cn(C3CCCN(C(=O)c4ccccc4)C3)nn2)no1 (stereo not drawn)	none
CNC(=O)c1cc(-c2ccc(OC)c(OC)c2)cc2c1OCCN2Cc1cccnc1	KDM5B inh 32µM
COc1ccc(CNC(=O)Cn2c(C)cc3nc4n(c(=O)c32)CCCC4)cc1OC	none
Cc1noc(C)c1[S+](=O)([O-])NC1CCCN(c2ccc3nnc(C)n3n2)C1 (stereo not drawn)	none (no result: SNCA expr inhib, KDM5B inh, HEK293 viab)
O=C(NCc1ccnc2[nH]ccc12)c1cccc(Cl)c1	KDM5B inh 35µM
C=CCN(C)C(=O)[C@@H](C)C1CC[C@@]2(C)Cc3sc(-c4cccnc4)nc3[C@@H](C)[C@@H]2[C@H]1O (stereo partly drawn)	SNCA expr inhib inconclusive, KDM5B inh 32µM
COCCn1ccc2c(C3=CCOCC3)nc(-c3cccc4[nH]ncc34)cc21	KDM5B inh 28µM
CN1CCCN(C(=O)CCC[C@@H]2[C@H]3CCCN4CCC[C@@H](CN2Cc2cccnc2)[C@@H]34)CC1	KDM5B inh 22µM
CCN1CCN(Cc2ccc(NC(=O)c3ccc(C)c(Oc4ncnc5[nH]c(C)cc45)c3)cc2C(F)(F)F)CC1	HEK293 viab inconclusive (no result: SNCA expr inhib, KDM5B inh)
Cc1ccc(N2CC(c3noc(-c4cccc(N(C)C)c4)n3)CC2=O)cc1 (stereo not drawn)	KDM5B inh 35µM, HEK293 viab inconclusive
Cc1ccccc1-n1nc(-c2c(C)nc3c(OCC(=O)OC(C)(C)C)cccn3c2=O)cc1C	KDM5B inh 20µM
COc1ccccc1N1CCCc2ncc(C(=O)NCCc3c[nH]c4ccccc34)cc21	SNCA expr inhib inconclusive, KDM5B inh 28µM, HEK293 viab inconclusive
CCc1noc(-c2cccn3c(CNC(=O)Cc4ccccc4OC)nnc23)n1	KDM5B inh inconclusive
O=C(NCc1cccnc1)c1nc(-c2cccc(C(F)(F)F)c2)c2ccccn12	KDM5B inh inconclusive
COc1ccc(OC)c(NC(=O)Cn2c(N3CCc4ccccc4C3)nc(C)cc2=O)c1	SNCA expr inhib inconclusive, KDM5B inh 28µM, HEK293 viab inconclusive
c1ccc(OCc2noc(-c3ccc(NC4CCSC4)nc3)n2)cc1 (stereo not drawn)	KDM5B inh 28µM
O=C(CCCc1c[nH]c2ccccc12)N1CCN(CC(=O)N2CCCCCC2)CC1	none (no result: SNCA expr inhib, HEK293 viab, IP6K1 inh)
CCOc1ccccc1C(=O)NCc1nnc2c(-c3nc(C(C)C)no3)cccn12	KDM5B inh inconclusive
COc1ccc(-c2ccnc3nc(C4CCC4)nn23)cc1OC	KDM5B inh inconclusive
CCNc1ncc(C(=O)N2CCCC(Nc3ccc(OC)cc3)C2)cn1 (stereo not drawn)	none
COc1ncc(-c2cc(C(=O)NCc3cccnc3)c3c(c2)N(C)CCO3)cn1	none
COCCNC(=O)c1nc(-c2ccccc2OC)c2ccccn12	none
O=C1CO[C@H]2CN(c3ncccn3)C[C@H]2N1Cc1ccncc1	KDM5B inh 40µM
O=C(N[C@H](c1cccs1)C1CC(O)C1)c1cnn2cc(CCO)cnc12 (stereo partly drawn)	KDM5B inh 14µM
Cc1nc(C(C)C)ncc1C(=O)N1CCC2(CCCN(C)C2=O)C1 (stereo not drawn)	none
O=C(O)CSCC(=O)N[C@H]1C[C@H]2C(=O)Nc3ccc(-c4cccs4)cc3C(=O)N2C1	KDM5B inh 28µM
Cc1ccc(C)c(-n2nc(-c3c(C)nc4scc(CC(=O)N5CCOCC5)n4c3=O)cc2C)c1	KDM5B inh 28µM
Cc1c(-c2ccc(F)cc2)[nH]c2ccc(CNC(=O)CCN3CCCO3)cc12	KDM5B inh 32µM
COc1ccc(N(Cc2cc(CN3CCOCC3)cs2)S(=O)(=O)c2ccccc2C)cc1	none (no result: SNCA expr inhib, HEK293 viab, IP6K1 inh)
Cc1ccccc1CC(=O)NCc1nnc2c(-c3nc(C(C)C)no3)cccn12	KDM5B inh 22.4µM
O=C(c1cc(-c2cccc(C(F)(F)F)c2)c2cccn2n1)N1CCCC1	none (no result: KDM5B inh)
COc1ccc(NC2CCCN(CC(=O)Nc3ccc(C)cn3)C2)cc1 (stereo not drawn)	KDM5B inh 16µM
O=c1c(-c2ccccc2)nnc2sc(-c3ccc(F)c(Cl)c3)nn12	none (no result: SNCA expr inhib, HEK293 viab, IP6K1 inh)
COc1ccccc1-c1cc2c(ccn2C)c(C(=O)NCCc2ccccn2)n1	KDM5B inh 35µM
O=C(Nc1ccccc1)c1ccc2c(c1)n(Cc1cccc(F)c1)c(=O)c1ccnn12	KDM5B inh inconclusive
CCC(=O)N1CCc2c(sc3ncnc(NCc4ccccc4)c23)C1	KDM5B inh 32µM
Cc1ccc(N2CC(c3noc(-c4ccncc4)n3)CC2=O)cc1 (stereo not drawn)	none
O=C(NCc1ccc(F)cc1)c1cc(Br)cn2ccnc12	KDM5B inh 32µM
Cc1cc(C)n2nc(C(=O)OC(C(=O)c3c[nH]c4ccccc34)c3ccccc3)nc2n1 (stereo not drawn)	none (no result: SNCA expr inhib, HEK293 viab, IP6K1 inh)
COc1ccccc1C(=O)N1CCC2(CC1)CN(c1ncccn1)CC2CO (stereo not drawn)	KDM5B inh 25µM
O=C(CN1CCN(C(=O)c2cc(-c3ccccc3)nc3ccccc23)CC1)NC1CC1	none (no result: SNCA expr inhib, HEK293 viab, IP6K1 inh)
O=C(NCCc1cccs1)c1noc(-c2ccc(F)cc2)n1	none
Cc1nc2ncccn2c1C(=O)N1CCC2(CCCN(C)C2=O)C1 (stereo not drawn)	KDM5B inh 28µM
CCN(C)C(=O)CCc1c(C)nn(-c2ccccc2)c1Oc1ccccc1F	KDM5B inh 14.1µM
COc1ccc(-c2noc(-c3nc(Cc4ccccc4)no3)n2)cc1OC	KDM5B inh 28µM
COc1ccccc1N1CCCc2ncc(C(=O)N3CCCC[C@@H]3Cc3ccccc3)cc21	KDM5B inh 25µM
Cc1cc(C)cc(NC(=O)CC(=O)N2CCN(C)C3(CCN(C)CC3)C2)c1	none
Cc1ccc(CS(=O)(=O)N[C@@H]2CN(c3ncccn3)C[C@H]2CN(C)C)cc1	KDM5B inh inconclusive
CNc1ncc(C(=O)N2CCCC(CCc3ccc(F)cc3)C2)cn1 (stereo not drawn)	KDM5B inh 20µM
COc1ncccc1-c1cccc(CCOc2cnc3c(ccn3CC(=O)O)c2)c1	KDM5B inh 40µM
Cc1cccc(C(=O)Nc2ccc(S(=O)(=O)N(Cc3ccccc3)c3ccccc3)cc2)c1	KDM5B inh inconclusive
O=C(NC1CC1)c1ccc2nnc(-c3ccc(C(F)(F)F)cc3)n2c1	KDM5B inh 56µM
COCCNC(=O)c1nc(-c2ccccc2)c2ccccn12	none
O=C(NCCc1ccccc1F)c1ccc2nccn2c1	none (no result: KDM5B inh)
Cc1ncc(-c2c(-c3ccccc3)ncn2CC(c2ccco2)N2CCCC2)[nH]1 (stereo not drawn)	KDM5B inh 25µM
Cc1nn2c(c1-c1cccnc1N1CCOCC1)N(CC1CC1)CCC2	KDM5B inh 35.5µM

High-throughput results as filed in PubChem BioAssay.
